# From the supplement of paper PMC10849652
# Targets with a hit are over-represented here; the source holds about 7,900 in all. About 0.6% of all pairs of compound and target were hits. Unmarked numbers belong to inactive results.
# Compound: CC(=O)c1cnc2ccc(-c3cc(Cl)c(O)c(Cl)c3)nc2c1N[C@H]1CC[C@H](CN(C)C)CC1
# Assay: log2 fold change, soluble protein after heating vs DMSO (PISA); higher = thermal stabilisation; K562 cells, 10 uM, 30 min; active = over 0.2 and 3.5 SD of the protein, either way, in both replicates (recomputed)
# Summary of the method: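 K562 cells (2×10^6 cells/mL) were treated with 10 μM compound for 30 min, and aliquots were heated for 3 min over 48°C-58°C. Pooled aliquots were extracted in PBS with 0.5% NP-40 at 4°C, and the supernatant after 21,000xg for 90 min was measured by TMTpro 16plex LC-MS/MS with channel sums equalised. Reported thermal stability, relative to control samples and from duplicates, is a log2 fold change.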
# UniProt O00567, sequence (O00567 whole entry, looked up): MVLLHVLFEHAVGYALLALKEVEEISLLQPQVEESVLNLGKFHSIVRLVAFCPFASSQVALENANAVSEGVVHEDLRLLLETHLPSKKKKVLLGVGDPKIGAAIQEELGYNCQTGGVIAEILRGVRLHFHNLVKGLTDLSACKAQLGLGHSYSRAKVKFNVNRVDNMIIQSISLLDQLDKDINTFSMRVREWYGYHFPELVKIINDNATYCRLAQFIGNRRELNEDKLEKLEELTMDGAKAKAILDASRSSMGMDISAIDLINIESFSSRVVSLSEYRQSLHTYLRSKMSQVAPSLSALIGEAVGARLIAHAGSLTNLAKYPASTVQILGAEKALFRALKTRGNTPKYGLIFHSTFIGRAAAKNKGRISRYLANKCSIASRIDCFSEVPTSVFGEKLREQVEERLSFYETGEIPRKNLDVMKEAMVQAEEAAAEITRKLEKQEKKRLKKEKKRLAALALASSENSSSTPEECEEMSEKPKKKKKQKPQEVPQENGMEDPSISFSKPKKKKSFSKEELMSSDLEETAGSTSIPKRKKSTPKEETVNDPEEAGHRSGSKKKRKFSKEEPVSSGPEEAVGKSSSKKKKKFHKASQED
# UniProt Q8TEM1, sequence (Q8TEM1 whole entry, looked up): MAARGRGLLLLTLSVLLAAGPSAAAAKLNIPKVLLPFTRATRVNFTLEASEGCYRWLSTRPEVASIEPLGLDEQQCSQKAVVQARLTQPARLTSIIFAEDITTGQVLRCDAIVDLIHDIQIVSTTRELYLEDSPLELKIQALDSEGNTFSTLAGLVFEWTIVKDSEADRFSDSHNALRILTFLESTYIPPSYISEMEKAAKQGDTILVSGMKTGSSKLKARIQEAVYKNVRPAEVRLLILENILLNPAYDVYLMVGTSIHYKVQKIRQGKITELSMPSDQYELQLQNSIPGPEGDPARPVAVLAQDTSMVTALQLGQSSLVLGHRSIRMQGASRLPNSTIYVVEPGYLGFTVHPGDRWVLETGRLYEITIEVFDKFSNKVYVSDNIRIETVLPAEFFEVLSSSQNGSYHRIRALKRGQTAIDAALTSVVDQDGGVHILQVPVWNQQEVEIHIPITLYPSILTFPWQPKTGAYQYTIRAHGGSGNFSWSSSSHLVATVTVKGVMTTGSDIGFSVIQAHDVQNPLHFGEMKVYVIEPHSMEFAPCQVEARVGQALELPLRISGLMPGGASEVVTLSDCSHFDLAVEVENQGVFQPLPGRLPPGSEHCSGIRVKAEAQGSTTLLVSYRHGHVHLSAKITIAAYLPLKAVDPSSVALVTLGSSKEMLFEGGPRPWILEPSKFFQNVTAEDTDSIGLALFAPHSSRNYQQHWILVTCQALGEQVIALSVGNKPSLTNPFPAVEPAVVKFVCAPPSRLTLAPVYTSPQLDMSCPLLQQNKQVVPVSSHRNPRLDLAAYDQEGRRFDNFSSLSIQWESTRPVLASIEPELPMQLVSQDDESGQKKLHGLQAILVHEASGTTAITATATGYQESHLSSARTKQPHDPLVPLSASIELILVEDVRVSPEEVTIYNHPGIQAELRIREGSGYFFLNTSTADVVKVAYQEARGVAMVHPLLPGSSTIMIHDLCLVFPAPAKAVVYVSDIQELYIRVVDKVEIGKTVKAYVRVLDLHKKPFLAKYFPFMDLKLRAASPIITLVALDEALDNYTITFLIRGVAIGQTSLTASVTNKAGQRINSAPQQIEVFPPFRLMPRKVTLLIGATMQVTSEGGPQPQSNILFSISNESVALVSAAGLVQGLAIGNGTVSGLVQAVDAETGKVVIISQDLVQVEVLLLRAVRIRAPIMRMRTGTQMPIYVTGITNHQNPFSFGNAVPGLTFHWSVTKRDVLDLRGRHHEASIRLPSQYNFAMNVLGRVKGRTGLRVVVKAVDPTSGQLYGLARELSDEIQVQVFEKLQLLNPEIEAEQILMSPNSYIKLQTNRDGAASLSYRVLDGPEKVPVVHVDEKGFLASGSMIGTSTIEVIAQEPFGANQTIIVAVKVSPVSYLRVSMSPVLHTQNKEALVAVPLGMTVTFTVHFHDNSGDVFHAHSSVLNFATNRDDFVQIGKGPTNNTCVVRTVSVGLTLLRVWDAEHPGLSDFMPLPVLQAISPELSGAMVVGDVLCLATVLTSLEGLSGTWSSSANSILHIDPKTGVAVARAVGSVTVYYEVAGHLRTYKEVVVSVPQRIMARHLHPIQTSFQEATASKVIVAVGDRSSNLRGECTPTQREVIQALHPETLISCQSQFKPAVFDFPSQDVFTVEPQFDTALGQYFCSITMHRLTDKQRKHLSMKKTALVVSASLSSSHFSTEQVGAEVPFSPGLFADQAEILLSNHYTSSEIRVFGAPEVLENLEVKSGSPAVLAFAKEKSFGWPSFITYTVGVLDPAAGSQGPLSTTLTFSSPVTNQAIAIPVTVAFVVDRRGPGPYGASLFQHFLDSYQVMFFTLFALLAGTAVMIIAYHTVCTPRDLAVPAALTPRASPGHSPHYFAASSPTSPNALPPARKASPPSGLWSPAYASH
# UniProt Q13952, sequence (Q13952 whole entry, looked up): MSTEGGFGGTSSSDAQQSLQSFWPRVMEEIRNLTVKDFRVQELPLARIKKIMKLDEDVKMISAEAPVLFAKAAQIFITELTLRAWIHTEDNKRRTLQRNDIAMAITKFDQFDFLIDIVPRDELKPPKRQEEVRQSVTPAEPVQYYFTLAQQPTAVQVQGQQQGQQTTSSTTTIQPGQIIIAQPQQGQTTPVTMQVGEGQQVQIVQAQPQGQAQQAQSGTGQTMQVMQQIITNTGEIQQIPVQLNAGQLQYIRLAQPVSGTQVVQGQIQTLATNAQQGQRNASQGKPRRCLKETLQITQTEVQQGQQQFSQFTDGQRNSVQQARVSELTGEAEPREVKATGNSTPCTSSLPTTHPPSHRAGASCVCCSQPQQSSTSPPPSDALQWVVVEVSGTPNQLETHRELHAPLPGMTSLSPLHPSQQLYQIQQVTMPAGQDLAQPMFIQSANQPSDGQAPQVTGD
# UniProt Q9BPX3, sequence (Q9BPX3 whole entry, looked up): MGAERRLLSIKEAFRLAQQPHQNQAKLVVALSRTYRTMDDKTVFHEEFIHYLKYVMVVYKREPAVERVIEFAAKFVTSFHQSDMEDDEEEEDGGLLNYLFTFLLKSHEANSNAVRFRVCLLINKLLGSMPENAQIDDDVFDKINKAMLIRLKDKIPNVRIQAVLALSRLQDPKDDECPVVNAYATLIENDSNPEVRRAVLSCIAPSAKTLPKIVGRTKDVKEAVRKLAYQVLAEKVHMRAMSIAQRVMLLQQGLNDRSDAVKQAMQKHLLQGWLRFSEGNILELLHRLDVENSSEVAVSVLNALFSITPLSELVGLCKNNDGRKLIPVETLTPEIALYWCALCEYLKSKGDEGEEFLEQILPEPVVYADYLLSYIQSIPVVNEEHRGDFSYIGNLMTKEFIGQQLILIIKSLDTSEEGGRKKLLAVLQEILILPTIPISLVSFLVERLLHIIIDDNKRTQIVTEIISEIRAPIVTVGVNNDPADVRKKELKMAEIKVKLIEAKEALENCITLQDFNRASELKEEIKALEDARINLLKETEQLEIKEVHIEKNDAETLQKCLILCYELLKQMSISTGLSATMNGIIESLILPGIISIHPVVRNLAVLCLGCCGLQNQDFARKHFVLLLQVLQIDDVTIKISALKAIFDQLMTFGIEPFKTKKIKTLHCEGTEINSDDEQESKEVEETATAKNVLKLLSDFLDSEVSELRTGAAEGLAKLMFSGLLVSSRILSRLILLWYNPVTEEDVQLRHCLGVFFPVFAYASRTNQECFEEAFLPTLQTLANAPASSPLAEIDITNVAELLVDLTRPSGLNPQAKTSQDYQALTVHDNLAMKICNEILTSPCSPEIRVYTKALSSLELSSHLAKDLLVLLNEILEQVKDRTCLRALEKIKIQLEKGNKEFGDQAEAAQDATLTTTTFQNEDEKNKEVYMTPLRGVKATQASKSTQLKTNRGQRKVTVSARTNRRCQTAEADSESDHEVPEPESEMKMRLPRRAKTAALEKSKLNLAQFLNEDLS
# UniProt Q9BZF1, sequence (Q9BZF1 whole entry, looked up): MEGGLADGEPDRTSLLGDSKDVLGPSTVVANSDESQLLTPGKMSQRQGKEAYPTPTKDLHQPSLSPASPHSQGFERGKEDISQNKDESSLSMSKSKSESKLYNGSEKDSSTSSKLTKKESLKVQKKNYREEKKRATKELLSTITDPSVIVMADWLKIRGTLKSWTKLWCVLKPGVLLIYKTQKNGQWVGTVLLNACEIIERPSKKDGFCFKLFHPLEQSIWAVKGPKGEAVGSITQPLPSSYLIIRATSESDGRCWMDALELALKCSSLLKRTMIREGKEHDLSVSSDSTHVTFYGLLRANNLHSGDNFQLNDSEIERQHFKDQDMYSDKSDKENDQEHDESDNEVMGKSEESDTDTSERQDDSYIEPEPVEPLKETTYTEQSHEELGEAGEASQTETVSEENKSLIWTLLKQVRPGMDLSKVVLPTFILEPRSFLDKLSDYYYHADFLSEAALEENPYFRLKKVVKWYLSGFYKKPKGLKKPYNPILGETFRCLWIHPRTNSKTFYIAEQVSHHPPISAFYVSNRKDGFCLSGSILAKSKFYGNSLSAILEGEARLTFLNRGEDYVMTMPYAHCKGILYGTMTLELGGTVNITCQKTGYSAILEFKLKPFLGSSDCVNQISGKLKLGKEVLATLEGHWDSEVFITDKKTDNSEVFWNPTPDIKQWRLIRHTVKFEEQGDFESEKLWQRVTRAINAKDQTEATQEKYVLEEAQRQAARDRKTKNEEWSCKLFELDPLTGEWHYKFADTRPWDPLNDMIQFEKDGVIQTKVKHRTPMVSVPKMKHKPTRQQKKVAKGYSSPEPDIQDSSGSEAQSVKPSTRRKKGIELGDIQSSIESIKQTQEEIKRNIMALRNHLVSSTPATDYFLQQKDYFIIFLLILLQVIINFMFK
# UniProt Q9UMY1, sequence (Q9UMY1 whole entry, looked up): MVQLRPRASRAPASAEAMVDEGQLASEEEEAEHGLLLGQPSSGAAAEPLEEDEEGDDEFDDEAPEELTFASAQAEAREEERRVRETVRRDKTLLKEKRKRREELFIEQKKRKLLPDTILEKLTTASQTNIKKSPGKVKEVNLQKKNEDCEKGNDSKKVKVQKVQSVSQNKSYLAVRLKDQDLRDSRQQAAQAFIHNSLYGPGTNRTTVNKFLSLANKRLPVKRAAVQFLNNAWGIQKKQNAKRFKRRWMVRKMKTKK
row,Target,log2 fold change
1,NDUFA6 (UniProt P56556),-0.092
2,MORF4L2 (UniProt Q15014),0.047
3,NOL7 (UniProt Q9UMY1),0.158
4,NELFA (UniProt Q9H3P2),-0.357
5,NHLRC2 (UniProt Q8NBF2),-0.02
6,MRPS25 (UniProt P82663),-0.021
7,MINK1 (UniProt Q8N4C8),-0.715 (active)
8,OSBPL8 (UniProt Q9BZF1),-0.204
9,NDUFA9 (UniProt Q16795),-0.037
10,NTMT1 (UniProt Q9BV86),-0.046
11,NFATC3 (UniProt Q12968),-0.406 (active)
12,NAA11 (UniProt Q9BSU3),-0.102
13,NUDT1 (UniProt P36639),0.816 (active)
14,MRPS18B (UniProt Q9Y676),-0.096
15,NOP56 (UniProt O00567),0.015
16,MRPS15 (UniProt P82914),-0.024
17,MXRA7 (UniProt P84157),-0.064
18,NPC1 (UniProt O15118),0.031
19,NUCKS1 (UniProt Q9H1E3),0.208
20,NCAPG (UniProt Q9BPX3),0.084

row,Target,log2 fold change
1,NDUFB7 (UniProt P17568),0.007
2,NACC1 (UniProt Q96RE7),-0.109
3,NDUFS8 (UniProt O00217),-0.02
4,NCL (UniProt P19338),0.118
5,NOB1 (UniProt Q9ULX3),-0.083
6,NDUFA12 (UniProt Q9UI09),-0.04
7,NBN (UniProt O60934),-0.147
8,NIBAN1 (UniProt Q9BZQ8),-0.163
9,OXSR1 (UniProt O95747),-0.341 (active)
10,NFYC (UniProt Q13952),-0.023
11,NAPG (UniProt Q99747),-0.067
12,NUP210 (UniProt Q8TEM1),-0.038
13,MRPS24 (UniProt Q96EL2),-0.071
14,NMT1 (UniProt P30419),0.017
15,NUP205 (UniProt Q92621),-0.1
16,MRPL46 (UniProt Q9H2W6),0.077
17,MON1B (UniProt Q7L1V2),-0.013
18,NFX1 (UniProt Q12986),-0.002
19,MRPS16 (UniProt Q9Y3D3),-0.047
